Test results taken from PubChem BioAssay AID1159580 (chemical genetic matrix, 2015).
About 2,000 (36%) of roughly 5,500 compounds were called active. Roughly 18% stayed inconclusive and do not appear here. The list shows a part of the results. Values without a mark were called inactive. No stated cut-off is given here; in the data, active means normalized growth mostly below about 0.91 (no sharp cut-off); inconclusive means no clear call, values can overlap the other calls; inactive means mostly above about 0.92.

Test: chemical genetic growth profiling, strain panel (AID 1159580);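 further: tested at 20 µM; growth read once vehicle control cultures reached saturation at 30 °C; 1 = growth at the plate median or of vehicle wells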
Conditions: growth OD

Which results are given for `O=c1c(O)c(-c2ccc(O)c(O)c2)oc2cc(O)ccc12`?
normalized growth (S. cerevisiae deletion strains, locus YKL009W, strain mrt4, stronger effect = lower value): 1.03; normalized growth (S. cerevisiae deletion strains, locus YKL068W, stronger effect = lower value): 0.99; normalized growth (S. cerevisiae deletion strains, locus YKL085W, strain MDH1 (second series), stronger effect = lower value): 1; normalized growth (S. cerevisiae deletion strains, locus YKL085W, strain MDH1, stronger effect = lower value): 1; normalized growth (S. cerevisiae deletion strains, locus YKL160W, strain elf1, stronger effect = lower value): 0.982; normalized growth (S. cerevisiae deletion strains, locus YKL190W, strain CNB1, stronger effect = lower value): 0.881 (active); normalized growth (S. cerevisiae deletion strains, locus YKR001C, strain vps1, stronger effect = lower value): 0.857 (active); normalized growth (S. cerevisiae deletion strains, locus YKR026C, strain gcn3, stronger effect = lower value): 1; normalized growth (S. cerevisiae deletion strains, locus YKR091W, strain srl3, stronger effect = lower value): 1; normalized growth (S. cerevisiae deletion strains, locus YLL001W, strain dnm1, stronger effect = lower value): 0.994; normalized growth (S. cerevisiae deletion strains, locus YLL026W, stronger effect = lower value): 0.995; normalized growth (S. cerevisiae deletion strains, locus YLL041C, strain sdh2, stronger effect = lower value): 0.996; normalized growth (S. cerevisiae deletion strains, locus YLR027C, strain aat2, stronger effect = lower value): 0.968; normalized growth (S. cerevisiae deletion strains, locus YLR039C, strain RIC1, stronger effect = lower value): 0.848; normalized growth (S. cerevisiae deletion strains, locus YLR058C, strain SHM2, stronger effect = lower value): 0.978; normalized growth (S. cerevisiae deletion strains, locus YLR102C, strain apc9, stronger effect = lower value): 1.01; normalized growth (S. cerevisiae deletion strains, locus YLR113W, strain HOG1, stronger effect = lower value): 0.571 (active); normalized growth (S. cerevisiae deletion strains, locus YLR221C, strain rsa3, stronger effect = lower value): 0.95; normalized growth (S. cerevisiae deletion strains, locus YLR258W, strain gsy2, stronger effect = lower value): 1; normalized growth (S. cerevisiae deletion strains, locus YLR262C, strain YPT6 (second series), stronger effect = lower value): 0.981; normalized growth (S. cerevisiae deletion strains, locus YLR262C, strain YPT6, stronger effect = lower value): 0.877; normalized growth (S. cerevisiae deletion strains, locus YLR268W, strain sec22, stronger effect = lower value): 0.854 (active); normalized growth (S. cerevisiae deletion strains, locus YLR320W, strain mms22, stronger effect = lower value): 0.942; normalized growth (S. cerevisiae deletion strains, locus YLR330W, strain CHS5, stronger effect = lower value): 0.908 (active); normalized growth (S. cerevisiae deletion strains, locus YLR342W, strain FKS1 (second series), stronger effect = lower value): 0.753 (active); normalized growth (S. cerevisiae deletion strains, locus YLR342W, strain FKS1, stronger effect = lower value): 0.978; normalized growth (S. cerevisiae deletion strains, locus YLR357W, strain rsc2, stronger effect = lower value): 0.922; normalized growth (S. cerevisiae deletion strains, locus YLR370C, strain arc18, stronger effect = lower value): 0.978; normalized growth (S. cerevisiae deletion strains, locus YLR371W, strain rom2, stronger effect = lower value): 0.882 (active); normalized growth (S. cerevisiae deletion strains, locus YLR384C, strain iki3, stronger effect = lower value): 0.98; normalized growth (S. cerevisiae deletion strains, locus YLR418C, strain cdc73, stronger effect = lower value): 0.565 (active); normalized growth (S. cerevisiae deletion strains, locus YML016C, strain PPZ1, stronger effect = lower value): 0.974; normalized growth (S. cerevisiae deletion strains, locus YML032C, strain rad52, stronger effect = lower value): 0.962; normalized growth (S. cerevisiae deletion strains, locus YML120C, strain ndi1, stronger effect = lower value): 1.01; normalized growth (S. cerevisiae deletion strains, locus YML124C, strain tub3, stronger effect = lower value): 1; normalized growth (S. cerevisiae deletion strains, locus YMR058W, strain fet3, stronger effect = lower value): 0.944; normalized growth (S. cerevisiae deletion strains, locus YMR078C, strain ctf18, stronger effect = lower value): 0.997; normalized growth (S. cerevisiae deletion strains, locus YMR125W, strain sto1, stronger effect = lower value): 1.02; normalized growth (S. cerevisiae deletion strains, locus YMR129W, stronger effect = lower value): 0.986; normalized growth (S. cerevisiae deletion strains, locus YMR205C, strain PFK2, stronger effect = lower value): 0.994; normalized growth (S. cerevisiae deletion strains, locus YMR223W, strain ubp8, stronger effect = lower value): 0.893 (active); normalized growth (S. cerevisiae deletion strains, locus YMR231W, strain pep5, stronger effect = lower value): 0.987; normalized growth (S. cerevisiae deletion strains, locus YMR263W, strain SAP30, stronger effect = lower value): 0.892; normalized growth (S. cerevisiae deletion strains, locus YMR307W, strain GAS1, stronger effect = lower value): 0.675; normalized growth (S. cerevisiae deletion strains, locus YNL067W, strain RPL9B, stronger effect = lower value): 0.901; normalized growth (S. cerevisiae deletion strains, locus YNL071W, strain lat1, stronger effect = lower value): 0.945; normalized growth (S. cerevisiae deletion strains, locus YNL128W, strain TEP1, stronger effect = lower value): 0.864; normalized growth (S. cerevisiae deletion strains, locus YNL153C, strain GIM3, stronger effect = lower value): 0.806 (active); normalized growth (S. cerevisiae deletion strains, locus YNL183C, strain NPR1, stronger effect = lower value): 0.357 (active); normalized growth (S. cerevisiae deletion strains, locus YNL209W, strain ssb2, stronger effect = lower value): 0.949; normalized growth (S. cerevisiae deletion strains, locus YNL233W, strain BNI4, stronger effect = lower value): 0.795 (active); normalized growth (S. cerevisiae deletion strains, locus YNL248C, strain rpa49, stronger effect = lower value): 0.995; normalized growth (S. cerevisiae deletion strains, locus YNL250W, strain rad50, stronger effect = lower value): 0.942; normalized growth (S. cerevisiae deletion strains, locus YNL271C, strain bni1, stronger effect = lower value): 0.978; normalized growth (S. cerevisiae deletion strains, locus YNL298W, strain CLA4, stronger effect = lower value): 0.965; normalized growth (S. cerevisiae deletion strains, locus YNL307C, strain MCK1, stronger effect = lower value): 0.779 (active); normalized growth (S. cerevisiae deletion strains, locus YNL322C, strain KRE1 (second series), stronger effect = lower value): 1; normalized growth (S. cerevisiae deletion strains, locus YNL322C, strain KRE1, stronger effect = lower value): 0.918 (active); normalized growth (S. cerevisiae deletion strains, locus YNR049C, strain mso1, stronger effect = lower value): 0.997; normalized growth (S. cerevisiae deletion strains, locus YNR052C, strain pop2, stronger effect = lower value): 1; normalized growth (S. cerevisiae deletion strains, locus YOL006C, strain TOP1, stronger effect = lower value): 0.52 (active); normalized growth (S. cerevisiae deletion strains, locus YOL012C, strain htz1): 0.318; normalized growth (S. cerevisiae deletion strains, locus YOL147C, strain pex11, stronger effect = lower value): 1; normalized growth (S. cerevisiae deletion strains, locus YOR001W, strain rrp6, stronger effect = lower value): 0.935; normalized growth (S. cerevisiae deletion strains, locus YOR061W, strain CKA2, stronger effect = lower value): 0.955; normalized growth (S. cerevisiae deletion strains, locus YOR069W, strain VPS5, stronger effect = lower value): 0.997; normalized growth (S. cerevisiae deletion strains, locus YOR070C, strain gyp1, stronger effect = lower value): 0.968; normalized growth (S. cerevisiae deletion strains, locus YOR080W, strain dia2, stronger effect = lower value): 0.984; normalized growth (S. cerevisiae deletion strains, locus YOR083W, strain WHI5, stronger effect = lower value): 0.984; normalized growth (S. cerevisiae deletion strains, locus YOR106W, strain vam3, stronger effect = lower value): 0.984; normalized growth (S. cerevisiae deletion strains, locus YOR136W, strain idh2, stronger effect = lower value): 0.976; normalized growth (S. cerevisiae deletion strains, locus YOR144C, strain elg1, stronger effect = lower value): 1.01; normalized growth (S. cerevisiae deletion strains, locus YOR184W, strain ser1, stronger effect = lower value): 0.883; normalized growth (S. cerevisiae deletion strains, locus YOR231W, strain MKK1, stronger effect = lower value): 0.54 (active); normalized growth (S. cerevisiae deletion strains, locus YOR265W, strain rbl2, stronger effect = lower value): 1.02; normalized growth (S. cerevisiae deletion strains, locus YOR270C, strain vph1, stronger effect = lower value): 1.02; normalized growth (S. cerevisiae deletion strains, locus YOR290C, strain snf2, stronger effect = lower value): 0.997; normalized growth (S. cerevisiae deletion strains, locus YOR316C, strain cot1, stronger effect = lower value): 1.01; normalized growth (S. cerevisiae deletion strains, locus YPL051W, strain arl3, stronger effect = lower value): 0.962; normalized growth (S. cerevisiae deletion strains, locus YPL055C, strain LGE1, stronger effect = lower value): 0.784; normalized growth (S. cerevisiae deletion strains, locus YPL078C, strain atp4, stronger effect = lower value): 1.01; normalized growth (S. cerevisiae deletion strains, locus YPL106C, strain sse1, stronger effect = lower value): 0.971; normalized growth (S. cerevisiae deletion strains, locus YPL240C, strain hsp82, stronger effect = lower value): 0.998; normalized growth (S. cerevisiae deletion strains, locus YPL241C, strain CIN2, stronger effect = lower value): 0.981; normalized growth (S. cerevisiae deletion strains, locus YPL256C, strain CLN2, stronger effect = lower value): 0.421 (active); normalized growth (S. cerevisiae deletion strains, locus YPR119W, strain clb2, stronger effect = lower value): 1.01; normalized growth (S. cerevisiae deletion strains, locus YPR141C, strain kar3, stronger effect = lower value): 0.978; normalized growth (S. cerevisiae deletion strains, locus YPR163C, strain tif3, stronger effect = lower value): 0.956; normalized growth (S. cerevisiae deletion strains, locus YPR167C, strain met16, stronger effect = lower value): 1.01; normalized growth (S. cerevisiae deletion strains, strain wtn01, stronger effect = lower value): 0.86 (active); normalized growth (S. cerevisiae strains, strain wild type, stronger effect = lower value): 0.815 (active)
